Source: PubChem BioAssay (EPA / NIEHS)
Calls of active or inactive are those of the source. Rule for the calls: active = hit-call score of the fitted dose curve at least 0.9, where 1 is the maximum; inactive = score below 0.9.

The compounds below were run against Signal transducer and activator of transcription 3 (Homo sapiens) (UniProt P40763) (assay: ATG_STAT3_CIS: Attagene CIS-FACTORIAL HepG2 Assay for human Signal Transducer and Activator of Transcription 3 (STAT3) (AID 2282963)). Conditions: HepG2, Attagene cis-factorial STAT3 reporter transcription; actives raise or lower the signal.
Sequence of Signal transducer and activator of transcription 3 (Homo sapiens) (P40763 whole entry, looked up): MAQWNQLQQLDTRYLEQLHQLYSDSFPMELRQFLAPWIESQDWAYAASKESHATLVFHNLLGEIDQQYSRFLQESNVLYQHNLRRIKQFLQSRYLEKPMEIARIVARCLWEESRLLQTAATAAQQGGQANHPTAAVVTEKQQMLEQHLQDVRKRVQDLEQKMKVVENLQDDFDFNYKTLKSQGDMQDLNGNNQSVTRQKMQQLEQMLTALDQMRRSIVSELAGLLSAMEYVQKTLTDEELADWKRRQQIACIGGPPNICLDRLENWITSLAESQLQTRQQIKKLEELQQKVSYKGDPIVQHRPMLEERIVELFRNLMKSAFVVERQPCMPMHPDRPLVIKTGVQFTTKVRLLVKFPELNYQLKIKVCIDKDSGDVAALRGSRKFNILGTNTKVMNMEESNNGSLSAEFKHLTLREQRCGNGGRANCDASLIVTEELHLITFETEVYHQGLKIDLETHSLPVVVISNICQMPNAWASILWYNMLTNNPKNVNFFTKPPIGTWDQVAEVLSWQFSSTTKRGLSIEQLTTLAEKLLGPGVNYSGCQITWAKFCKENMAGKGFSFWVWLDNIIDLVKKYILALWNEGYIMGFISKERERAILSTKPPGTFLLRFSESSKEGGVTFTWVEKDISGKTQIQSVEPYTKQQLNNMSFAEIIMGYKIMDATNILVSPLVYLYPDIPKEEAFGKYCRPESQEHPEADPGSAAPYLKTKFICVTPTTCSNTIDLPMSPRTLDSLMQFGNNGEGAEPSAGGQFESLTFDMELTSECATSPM
Protocol: ATG_CIS is a cell-based, multiplexed-readout assay that uses HepG2, a human liver cell line, with measurements taken at 24 hours after chemical dosing in a 24-well plate.ATG_STAT3_CIS is one of 52 assay component(s) measured or calculated from the ATG_CIS assay. It is designed to make measurements of mRNA induction, a form of inducible reporter, as detected with fluorescence intensity signals by Reverse transcription polymerase chain reaction (RT-PCR) and Capillary electrophoresis technology.Data from the assay component ATG_STAT3_CIS was analyzed into 1 assay endpoint. This assay endpoint, ATG_STAT3_CIS, was analyzed with bidirectional fitting relative to DMSO as the negative control and baseline of activity. Using a type of inducible reporter, measures of mRNA for gain or loss-of-signal activity can be used to understand the reporter gene at the transcription factor-level as they relate to the gene STAT3. Furthermore, this assay endpoint can be referred to as a primary readout, because this assay has produced multiple assay endpoints where this one serves a reporter gene function. To generalize the intended target to other relatable targets, this assay endpoint is annotated to the dna binding intended target family, where the subfamily is stat protein.
Human liver HepG2 cells are transiently transfected with multiple reporter transcription units (MRTUs) in 6-well plates using FuGene 6 reagent (Roche; 3 ml FuGene/1 mg DNA). The MRTU constructs are regulated by a cis-regulating element (promoter). […] A major difference between the CIS and TRANS system is that in CIS activities of endogenous TFs are measured, whereas the TRANS assay evaluates changes in activities of exogenous, chimeric NR-Gal4 proteins. […] At the end of 24 hour incubation, total RNA was isolated using TriZol reagent (Invitrogen). The isolated RNA is then reverse-transcribed using oligo(dT) primer and Mo-MLV reverse transcriptase (Invitrogen) with DNAse I (Ambion) treatment for 30 min. The one-tenth of the produced cDNA was amplified by PCR using Taq DNA polymerase (Invitrogen) and two reporter sequence-specific primers. The PCR products were fluorescently labeled by primer extension with 6-arboxyfluorescein (6-FAM) 5'-labeled reporter sequence-specific primer (2 min at 95 C, 20 s at 68 C and 10 min at 72 C) and these products were digested with 5U of HpaI (New England Biolabs) for 2h at 37 C. The fragments were purified using Qiaquick PCR columns (Qiagen), analyzed on an ABI 3130xL genetic analyzer (Applied Biosystems) with peak positions identified by using a set of X-rhodamine (ROX)-labeled MapMarker1000 molecular weight standards (BioVentures). The raw capillary electrophoresis data was processed using Attagraph software (Attagene).
With `c1ccc2c(c1)oc1ccccc12` the outcome was “inactive”. With `COP(=S)(OC)SCN1C(=O)c2ccccc2C1=O` the outcome was “inactive”. With `O=Cc1ccco1` the outcome was “inactive”. `CN(C)c1ccccc1` was tested, and the outcome was “inactive”. With `CCNS(=O)(=O)C(F)(F)C(F)(F)C(F)(F)C(F)(F)C(F)(F)C(F)(F)C(F)(F)C(F)(F)F` the outcome was “inactive”. For `CS(=O)(=O)NC(=O)c1cc(Oc2ccc(C(F)(F)F)cc2Cl)ccc1[N+](=O)[O-]`, the outcome was “inactive”. `CC(C)COC(=O)c1ccccc1C(=O)OCC(C)C` was tested, and the outcome was “inactive”. With `O=C1CCCO1` the outcome was “inactive”. `CO[C@@H]1[C@H](OC(=O)NC(=O)CCl)CC[C@]2(CO2)[C@H]1[C@@]1(C)O[C@@H]1CC=C(C)C` was tested, and the outcome was “inactive”. In the case of `CCC12COCN1COC2`, the outcome was “inactive”. In the case of `O=C(N[C@H](c1ccccc1)[C@@H]1CN2CCC1CC2)c1c(Cl)ccc(C(F)(F)F)c1Cl`, the outcome was “inactive”. With `Nc1cc(Cl)cc(C(=O)O)c1Cl` the outcome was “inactive”. In the case of `Clc1ccccc1Cl`, the outcome was “inactive”. In the case of `CC(C)(C)OOC(C)(C)CCC(C)(C)OOC(C)(C)C`, the outcome was “inactive”. `N#CC(Br)Br` was tested, and the outcome was “inactive”. With `OCCCBr` the outcome was “inactive”. `Brc1ccc(Oc2ccccc2)cc1` was tested, and the outcome was “inactive”. `N#CC(Br)(Br)C(N)=O` was tested, and the outcome was “inactive”. For `[Cl-].[Cl-].[Hg+2]`, the outcome was “inactive”. In the case of `O=[N+]([O-])c1ccc(Oc2ccc(Cl)cc2Cl)cc1`, the outcome was “inactive”. With `c1ccc(N=Nc2ccccc2)cc1` the outcome was “inactive”. For `ClC1=C(Cl)[C@]2(Cl)[C@H]3[C@H]([C@@H]4C=C[C@H]3C4)[C@@]1(Cl)C2(Cl)Cl`, the outcome was “inactive”. In the case of `CNC(=O)Oc1cccc2c1OC(C)(C)C2`, the outcome was “inactive”. `Cc1ccc(N)c(N)c1` was tested, and the outcome was “inactive”. `COc1cc(C=O)cc2c1[C@H](COC(N)=O)[C@]1(OC(C)=O)ON2C[C@H]2[C@@H]1N2C(C)=O` was tested, and the AC50 was 33.4 µM (active). With `c1ccc(NNc2ccccc2)cc1` the outcome was “inactive”. In the case of `Cn1cc(-c2ccccc2)c(=O)c(-c2cccc(C(F)(F)F)c2)c1`, the outcome was “inactive”. For `Nc1ccc(N=Nc2ccccc2)cc1`, the outcome was “inactive”. For `OCCOCCO`, the outcome was “inactive”. In the case of `C[C@]12C=CC3=C4CCC(=O)C=C4CC[C@H]3[C@@H]1CC[C@@H]2O`, the outcome was “inactive”. For `CCOC(=O)[C@]1(c2ccccc2)Oc2ccccc2[C@@H]1N`, the outcome was “inactive”. For `CCCSC(=O)N(CCC)CCC`, the outcome was “inactive”. `Nc1ccc(Cl)cc1N` was tested, and the outcome was “inactive”. With `CC(O)CCO` (stereo not given) the outcome was “inactive”. In the case of `CCCCCCCCCCCCCN1CC(C)OC(C)C1` (stereo not given), the outcome was “inactive”. In the case of `Nc1ccc([N+](=O)[O-])cc1`, the outcome was “inactive”. For `Cc1ccc(N)cc1`, the outcome was “inactive”. With `Clc1ccc(Cl)c(Cl)c1` the outcome was “inactive”. With `C1=Cc2cccc3cccc1c23` the outcome was “inactive”. `O=C(O)C1C2CCC(O2)C1C(=O)O` (stereo not given) was tested, and the outcome was “inactive”.
